Experimental data as given in ChEMBL document CHEMBL1961873, “Compounds: GSK PKIS; Assays: Nanosyn kinase panel” (2012).

Columns and labels:
[1] = target: T1, Ephrin type-B receptor 2 (Homo sapiens) (UniProt P29323); conditions: at 1 µM
T1 sequence (whole entry): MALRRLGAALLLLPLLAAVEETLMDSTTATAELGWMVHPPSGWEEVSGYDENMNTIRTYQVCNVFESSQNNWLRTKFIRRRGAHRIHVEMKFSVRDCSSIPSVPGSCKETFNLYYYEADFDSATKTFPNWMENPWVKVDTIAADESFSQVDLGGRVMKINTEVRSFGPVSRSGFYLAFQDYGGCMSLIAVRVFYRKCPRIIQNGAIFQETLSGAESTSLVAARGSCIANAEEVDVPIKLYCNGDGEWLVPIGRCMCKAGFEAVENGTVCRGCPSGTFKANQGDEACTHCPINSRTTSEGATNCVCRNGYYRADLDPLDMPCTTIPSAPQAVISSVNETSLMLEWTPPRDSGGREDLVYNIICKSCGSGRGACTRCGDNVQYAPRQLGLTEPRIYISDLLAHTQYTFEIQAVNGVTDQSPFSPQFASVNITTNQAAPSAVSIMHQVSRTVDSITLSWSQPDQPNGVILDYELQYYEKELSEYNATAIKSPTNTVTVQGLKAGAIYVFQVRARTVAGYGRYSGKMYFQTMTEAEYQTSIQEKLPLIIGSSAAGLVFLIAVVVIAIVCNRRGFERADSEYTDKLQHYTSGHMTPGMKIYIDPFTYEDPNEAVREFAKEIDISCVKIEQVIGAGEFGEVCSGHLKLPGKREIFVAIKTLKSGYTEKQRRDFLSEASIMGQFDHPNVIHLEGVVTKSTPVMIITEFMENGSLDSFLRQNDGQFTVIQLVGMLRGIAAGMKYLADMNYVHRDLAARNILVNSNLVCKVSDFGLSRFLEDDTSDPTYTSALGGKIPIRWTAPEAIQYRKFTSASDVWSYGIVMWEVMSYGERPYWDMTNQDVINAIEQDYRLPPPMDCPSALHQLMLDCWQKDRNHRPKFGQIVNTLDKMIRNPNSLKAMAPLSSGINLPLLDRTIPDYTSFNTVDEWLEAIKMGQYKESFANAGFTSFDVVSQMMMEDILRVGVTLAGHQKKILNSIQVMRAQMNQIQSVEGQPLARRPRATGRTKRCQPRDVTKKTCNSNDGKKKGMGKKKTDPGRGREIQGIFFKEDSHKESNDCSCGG

[2] = target: T2, Ephrin type-B receptor 3 (Homo sapiens) (UniProt P54753); conditions: at 0.1 µM
T2 sequence (whole entry): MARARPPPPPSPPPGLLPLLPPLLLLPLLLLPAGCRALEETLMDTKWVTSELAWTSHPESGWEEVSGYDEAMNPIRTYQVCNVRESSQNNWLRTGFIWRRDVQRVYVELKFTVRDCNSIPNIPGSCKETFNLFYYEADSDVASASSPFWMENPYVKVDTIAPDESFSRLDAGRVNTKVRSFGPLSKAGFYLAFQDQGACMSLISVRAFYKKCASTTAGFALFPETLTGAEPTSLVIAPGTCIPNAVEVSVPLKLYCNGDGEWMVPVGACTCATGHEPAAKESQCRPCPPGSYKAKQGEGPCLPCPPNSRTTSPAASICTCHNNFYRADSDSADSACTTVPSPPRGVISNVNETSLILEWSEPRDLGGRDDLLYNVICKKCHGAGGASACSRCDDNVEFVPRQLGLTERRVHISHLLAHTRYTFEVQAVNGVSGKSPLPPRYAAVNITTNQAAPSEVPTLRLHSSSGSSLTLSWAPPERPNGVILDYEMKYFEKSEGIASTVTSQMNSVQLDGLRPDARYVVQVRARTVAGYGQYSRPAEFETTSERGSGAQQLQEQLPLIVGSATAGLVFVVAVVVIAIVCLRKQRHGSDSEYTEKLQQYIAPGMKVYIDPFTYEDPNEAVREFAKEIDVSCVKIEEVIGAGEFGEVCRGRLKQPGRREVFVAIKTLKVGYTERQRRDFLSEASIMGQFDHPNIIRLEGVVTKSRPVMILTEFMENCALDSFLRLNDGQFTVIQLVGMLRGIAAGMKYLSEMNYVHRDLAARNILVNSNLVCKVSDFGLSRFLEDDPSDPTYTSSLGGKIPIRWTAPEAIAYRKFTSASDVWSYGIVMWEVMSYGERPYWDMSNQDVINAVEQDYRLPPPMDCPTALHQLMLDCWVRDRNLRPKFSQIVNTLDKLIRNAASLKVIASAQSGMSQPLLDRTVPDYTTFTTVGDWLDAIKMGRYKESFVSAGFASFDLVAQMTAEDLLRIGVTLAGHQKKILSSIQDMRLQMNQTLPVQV

[3] = target: T2, Ephrin type-B receptor 3 (Homo sapiens); conditions: at 1 µM
[4] = target: T3, Ephrin type-B receptor 4 (Homo sapiens) (UniProt P54760); conditions: at 0.1 µM
T3 sequence (whole entry): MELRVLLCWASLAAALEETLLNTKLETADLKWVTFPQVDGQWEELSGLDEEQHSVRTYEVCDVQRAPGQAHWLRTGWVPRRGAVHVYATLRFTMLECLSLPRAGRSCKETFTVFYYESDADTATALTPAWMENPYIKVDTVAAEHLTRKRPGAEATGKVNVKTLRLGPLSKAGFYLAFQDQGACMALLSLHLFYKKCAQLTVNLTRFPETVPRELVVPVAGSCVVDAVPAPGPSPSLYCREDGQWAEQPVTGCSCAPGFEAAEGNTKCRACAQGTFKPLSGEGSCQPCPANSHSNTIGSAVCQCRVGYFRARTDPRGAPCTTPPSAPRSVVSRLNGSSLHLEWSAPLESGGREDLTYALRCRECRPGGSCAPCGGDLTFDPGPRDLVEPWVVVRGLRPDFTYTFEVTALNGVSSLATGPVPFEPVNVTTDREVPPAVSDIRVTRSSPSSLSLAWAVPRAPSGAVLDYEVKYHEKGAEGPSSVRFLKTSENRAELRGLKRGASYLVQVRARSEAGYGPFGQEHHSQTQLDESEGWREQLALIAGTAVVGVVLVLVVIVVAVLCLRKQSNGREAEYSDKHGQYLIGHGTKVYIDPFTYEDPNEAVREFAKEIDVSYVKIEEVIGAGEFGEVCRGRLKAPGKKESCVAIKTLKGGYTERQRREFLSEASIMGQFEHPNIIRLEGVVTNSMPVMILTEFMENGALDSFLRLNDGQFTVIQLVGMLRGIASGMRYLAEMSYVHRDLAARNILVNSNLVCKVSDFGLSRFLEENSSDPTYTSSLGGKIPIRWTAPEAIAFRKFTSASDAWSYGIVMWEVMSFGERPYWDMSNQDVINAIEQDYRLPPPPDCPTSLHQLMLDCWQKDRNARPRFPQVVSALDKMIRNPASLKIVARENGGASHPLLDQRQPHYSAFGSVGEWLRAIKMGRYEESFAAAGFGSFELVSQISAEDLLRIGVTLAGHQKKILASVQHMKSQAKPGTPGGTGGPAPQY

[5] = target: T3, Ephrin type-B receptor 4 (Homo sapiens); conditions: at 1 µM
[6] = target: Receptor tyrosine-protein kinase erbB-2 (Homo sapiens) (UniProt P04626); conditions: at 0.1 µM
[7] = target: Receptor tyrosine-protein kinase erbB-2 (Homo sapiens) (UniProt P04626); conditions: at 1 µM
[8] = target: Receptor tyrosine-protein kinase erbB-4 (Homo sapiens) (UniProt Q15303); conditions: at 0.1 µM
[9] = target: Receptor tyrosine-protein kinase erbB-4 (Homo sapiens) (UniProt Q15303); conditions: at 1 µM
[10] = target: Tyrosine-protein kinase Fer (Homo sapiens) (UniProt P16591); conditions: at 0.1 µM
[11] = target: Tyrosine-protein kinase Fer (Homo sapiens) (UniProt P16591); conditions: at 1 µM
[12] = target: Tyrosine-protein kinase Fes/Fps (Homo sapiens) (UniProt P07332); conditions: at 0.1 µM
[13] = target: Tyrosine-protein kinase Fes/Fps (Homo sapiens) (UniProt P07332); conditions: at 1 µM
[14] = target: Fibroblast growth factor receptor 1 (Homo sapiens) (UniProt P11362); conditions: at 0.1 µM
[15] = target: Fibroblast growth factor receptor 1 (Homo sapiens) (UniProt P11362); conditions: at 1 µM
[16] = target: Fibroblast growth factor receptor 2 (Homo sapiens) (UniProt P21802); conditions: at 0.1 µM
[17] = target: Fibroblast growth factor receptor 2 (Homo sapiens) (UniProt P21802); conditions: at 1 µM
[18] = target: Fibroblast growth factor receptor 3 (Homo sapiens) (UniProt P22607); conditions: at 0.1 µM
[19] = target: Fibroblast growth factor receptor 3 (Homo sapiens) (UniProt P22607); conditions: at 1 µM
[20] = target: Fibroblast growth factor receptor 4 (Homo sapiens) (UniProt P22455); conditions: at 0.1 µM;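 further: values are mean percent inhibition of FGFR4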
Chain of Fibroblast growth factor receptor 4 (Homo sapiens) (P22455 22-802 limits assumed): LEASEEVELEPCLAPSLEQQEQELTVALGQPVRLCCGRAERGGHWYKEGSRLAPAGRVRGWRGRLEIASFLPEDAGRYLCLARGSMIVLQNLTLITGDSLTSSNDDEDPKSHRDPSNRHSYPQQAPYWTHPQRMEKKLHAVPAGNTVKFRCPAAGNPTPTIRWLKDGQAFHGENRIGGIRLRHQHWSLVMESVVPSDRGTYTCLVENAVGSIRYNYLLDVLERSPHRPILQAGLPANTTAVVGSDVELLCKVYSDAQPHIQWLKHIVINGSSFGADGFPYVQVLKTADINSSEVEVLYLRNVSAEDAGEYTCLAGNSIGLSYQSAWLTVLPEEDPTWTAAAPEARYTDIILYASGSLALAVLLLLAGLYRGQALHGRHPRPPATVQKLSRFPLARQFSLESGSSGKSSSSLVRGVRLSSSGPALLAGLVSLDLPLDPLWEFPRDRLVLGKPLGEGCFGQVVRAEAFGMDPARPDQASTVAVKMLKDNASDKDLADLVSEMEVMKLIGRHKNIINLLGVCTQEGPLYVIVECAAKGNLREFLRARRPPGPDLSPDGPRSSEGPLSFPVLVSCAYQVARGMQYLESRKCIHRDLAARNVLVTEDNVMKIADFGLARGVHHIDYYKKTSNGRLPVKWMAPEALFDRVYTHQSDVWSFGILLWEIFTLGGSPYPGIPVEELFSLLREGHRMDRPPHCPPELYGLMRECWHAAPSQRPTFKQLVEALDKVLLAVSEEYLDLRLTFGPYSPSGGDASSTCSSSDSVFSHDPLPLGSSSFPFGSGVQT

Chain of Receptor tyrosine-protein kinase erbB-2 (Homo sapiens) (P04626 whole entry): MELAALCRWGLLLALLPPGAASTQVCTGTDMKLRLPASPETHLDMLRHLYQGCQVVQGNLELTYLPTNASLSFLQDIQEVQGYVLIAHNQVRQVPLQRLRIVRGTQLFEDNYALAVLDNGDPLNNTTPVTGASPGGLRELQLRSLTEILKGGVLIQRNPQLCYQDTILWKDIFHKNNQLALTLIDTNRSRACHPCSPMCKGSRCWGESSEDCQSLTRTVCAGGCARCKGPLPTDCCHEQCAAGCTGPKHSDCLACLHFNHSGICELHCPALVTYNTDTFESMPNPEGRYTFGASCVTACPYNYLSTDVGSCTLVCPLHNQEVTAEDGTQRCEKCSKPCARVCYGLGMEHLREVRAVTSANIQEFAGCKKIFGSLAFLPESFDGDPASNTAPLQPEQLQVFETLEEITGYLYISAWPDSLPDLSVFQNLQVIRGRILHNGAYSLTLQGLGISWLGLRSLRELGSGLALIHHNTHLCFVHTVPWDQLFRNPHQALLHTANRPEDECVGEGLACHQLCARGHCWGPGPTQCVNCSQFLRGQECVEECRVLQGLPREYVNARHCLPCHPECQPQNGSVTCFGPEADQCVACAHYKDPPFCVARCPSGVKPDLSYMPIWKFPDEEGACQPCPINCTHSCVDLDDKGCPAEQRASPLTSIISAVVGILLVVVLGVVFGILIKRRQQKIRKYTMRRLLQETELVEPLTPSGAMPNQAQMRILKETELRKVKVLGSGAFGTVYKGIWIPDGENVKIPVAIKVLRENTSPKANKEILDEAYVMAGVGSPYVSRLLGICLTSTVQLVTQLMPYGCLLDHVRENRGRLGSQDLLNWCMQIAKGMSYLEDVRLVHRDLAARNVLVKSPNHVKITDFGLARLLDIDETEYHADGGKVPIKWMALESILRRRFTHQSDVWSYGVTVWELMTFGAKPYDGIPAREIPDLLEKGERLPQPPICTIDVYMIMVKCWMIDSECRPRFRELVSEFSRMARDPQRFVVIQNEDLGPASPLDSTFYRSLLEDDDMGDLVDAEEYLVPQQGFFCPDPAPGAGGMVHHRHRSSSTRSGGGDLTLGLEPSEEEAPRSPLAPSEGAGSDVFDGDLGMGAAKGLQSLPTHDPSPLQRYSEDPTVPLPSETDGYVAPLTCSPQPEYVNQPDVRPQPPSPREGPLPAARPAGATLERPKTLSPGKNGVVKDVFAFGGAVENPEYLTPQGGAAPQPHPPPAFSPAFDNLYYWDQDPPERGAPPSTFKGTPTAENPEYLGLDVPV
Chain of Fibroblast growth factor receptor 3 (Homo sapiens) (P22607 23-806 limits assumed): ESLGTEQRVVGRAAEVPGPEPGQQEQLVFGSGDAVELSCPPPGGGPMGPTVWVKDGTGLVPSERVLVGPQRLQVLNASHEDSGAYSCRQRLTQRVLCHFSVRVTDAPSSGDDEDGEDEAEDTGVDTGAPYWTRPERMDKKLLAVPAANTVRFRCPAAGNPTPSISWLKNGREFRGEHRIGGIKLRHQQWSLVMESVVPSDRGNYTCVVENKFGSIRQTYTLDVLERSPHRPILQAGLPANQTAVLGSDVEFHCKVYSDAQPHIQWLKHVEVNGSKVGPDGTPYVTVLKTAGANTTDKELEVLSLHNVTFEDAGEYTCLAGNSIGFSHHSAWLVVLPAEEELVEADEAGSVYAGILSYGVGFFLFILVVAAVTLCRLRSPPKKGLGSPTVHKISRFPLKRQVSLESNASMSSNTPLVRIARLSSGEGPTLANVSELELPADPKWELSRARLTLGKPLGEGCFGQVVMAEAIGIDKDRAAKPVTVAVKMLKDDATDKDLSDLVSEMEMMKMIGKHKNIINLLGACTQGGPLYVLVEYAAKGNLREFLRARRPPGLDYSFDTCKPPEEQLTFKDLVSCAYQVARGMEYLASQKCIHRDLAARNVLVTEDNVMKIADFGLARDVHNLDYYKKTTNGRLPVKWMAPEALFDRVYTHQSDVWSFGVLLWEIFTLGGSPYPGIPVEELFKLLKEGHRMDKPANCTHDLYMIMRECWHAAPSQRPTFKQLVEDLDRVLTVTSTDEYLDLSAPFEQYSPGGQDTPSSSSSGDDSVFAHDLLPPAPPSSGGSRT
Chain of Tyrosine-protein kinase Fer (Homo sapiens) (P16591 whole entry, looked up): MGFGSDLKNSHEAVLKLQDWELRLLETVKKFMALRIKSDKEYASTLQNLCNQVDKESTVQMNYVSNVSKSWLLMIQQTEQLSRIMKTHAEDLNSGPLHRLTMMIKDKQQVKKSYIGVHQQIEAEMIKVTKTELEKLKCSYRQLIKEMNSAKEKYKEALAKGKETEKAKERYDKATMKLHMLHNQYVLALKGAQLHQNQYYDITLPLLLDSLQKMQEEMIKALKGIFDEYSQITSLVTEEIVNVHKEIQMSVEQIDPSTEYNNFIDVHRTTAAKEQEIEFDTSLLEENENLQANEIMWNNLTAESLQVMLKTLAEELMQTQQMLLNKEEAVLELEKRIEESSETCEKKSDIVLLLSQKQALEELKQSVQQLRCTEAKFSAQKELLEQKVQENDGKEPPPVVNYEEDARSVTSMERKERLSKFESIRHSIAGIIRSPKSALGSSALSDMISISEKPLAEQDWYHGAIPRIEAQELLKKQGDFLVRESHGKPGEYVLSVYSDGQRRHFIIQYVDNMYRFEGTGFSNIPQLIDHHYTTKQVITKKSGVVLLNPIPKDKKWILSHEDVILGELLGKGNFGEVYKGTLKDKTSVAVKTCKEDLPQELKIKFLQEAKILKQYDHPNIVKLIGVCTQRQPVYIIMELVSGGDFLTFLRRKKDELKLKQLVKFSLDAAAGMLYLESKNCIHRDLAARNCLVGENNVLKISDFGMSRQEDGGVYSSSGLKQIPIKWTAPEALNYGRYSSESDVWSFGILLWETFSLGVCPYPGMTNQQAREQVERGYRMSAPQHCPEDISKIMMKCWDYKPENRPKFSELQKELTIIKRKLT
Chain of Fibroblast growth factor receptor 1 (Homo sapiens) (P11362 22-822 limits assumed): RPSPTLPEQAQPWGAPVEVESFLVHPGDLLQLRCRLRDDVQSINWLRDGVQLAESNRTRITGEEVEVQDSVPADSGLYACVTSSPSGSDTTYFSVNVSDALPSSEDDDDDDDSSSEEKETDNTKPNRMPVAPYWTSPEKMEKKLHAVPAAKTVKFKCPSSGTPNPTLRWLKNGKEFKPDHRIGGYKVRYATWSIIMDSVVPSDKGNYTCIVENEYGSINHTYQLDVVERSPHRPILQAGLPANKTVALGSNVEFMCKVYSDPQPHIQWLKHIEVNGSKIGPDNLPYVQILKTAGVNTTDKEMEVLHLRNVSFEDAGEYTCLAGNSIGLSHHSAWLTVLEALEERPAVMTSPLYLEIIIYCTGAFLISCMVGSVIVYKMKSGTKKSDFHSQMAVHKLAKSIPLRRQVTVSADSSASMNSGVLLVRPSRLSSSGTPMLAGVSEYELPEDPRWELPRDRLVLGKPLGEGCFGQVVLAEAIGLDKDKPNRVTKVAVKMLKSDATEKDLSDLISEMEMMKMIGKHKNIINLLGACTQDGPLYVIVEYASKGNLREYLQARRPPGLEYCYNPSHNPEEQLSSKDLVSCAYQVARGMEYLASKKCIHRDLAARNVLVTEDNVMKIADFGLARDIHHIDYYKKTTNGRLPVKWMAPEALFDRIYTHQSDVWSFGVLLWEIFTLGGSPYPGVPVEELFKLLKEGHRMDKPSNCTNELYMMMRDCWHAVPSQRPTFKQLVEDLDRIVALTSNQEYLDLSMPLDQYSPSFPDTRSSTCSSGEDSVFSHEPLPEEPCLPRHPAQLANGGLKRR

SMILES | inhibition [1] | inhibition [2] | inhibition [3] | inhibition [4] | inhibition [5] | inhibition [6] | inhibition [7] | inhibition [8] | inhibition [9] | inhibition [10] | inhibition [11] | inhibition [12] | inhibition [13] | inhibition [14] | inhibition [15] | inhibition [16] | inhibition [17] | inhibition [18] | inhibition [19] | inhibition [20]
O=C(Nc1n[nH]c2nc(-c3ccco3)ccc12)C1CC1 | 12.7% | 3.53% | 2.4% | 0.45% | 4.02% | 0.39% | 0.71% | 2.93% | 2% | 0.52% | 2.89% | 1.02% | 1.51% | 2.13% | 2.39% | -0.33% | 5.26% | 1.13% | 3.83% | 2.11%
C[C@@H](Oc1cc(-n2cnc3ccc(OC4CCN(C)CC4)cc32)sc1C(N)=O)c1ccccc1Cl | 7.99% | -1.42% | -0.38% | -3.06% | -1.28% | 2.36% | 2.65% | 1.1% | 6.83% | 3.05% | 3.96% | 2.48% | 3.52% | 2.78% | 9.26% | 4.51% | 8.58% | 4.86% | 9.86% | -0.28%
O=C(Nc1n[nH]c2cc(-c3cc(F)ccc3F)ccc12)C1CC1 | 8.75% | 8.17% | 2.98% | 2.32% | 4.67% | 3.32% | 1.51% | 8.07% | 8.44% | 2.98% | 3.05% | 2.89% | 3.45% | 0.53% | 1.69% | 1.35% | 6.04% | 3.51% | 2.02% | -1.89%
Cc1ccc(C(=O)NC2CCC2)cc1-c1ccc(C(=O)NCC2CC2)cc1 | 2.05% | 3.94% | 1.11% | 1.02% | 3.17% | 3.5% | 8.52% | 16.7% | 17.7% | 4.2% | 2.82% | 2.48% | 1.75% | 5.21% | 0.27% | 2.36% | 3.31% | 3.29% | 3.04% | 0.25%
COc1cccc(/C=N/Nc2ncnc3c2cnn3-c2cccc(OC)c2)c1 | 5.8% | 1.82% | 3.68% | 0.66% | 1.2% | 0.2% | 5.67% | 5.57% | 10% | -0.09% | 3.78% | 3.43% | 3.25% | 4.2% | 2.4% | 5.34% | 6.12% | 4.59% | 5.11% | 2.44%
N#Cc1ccc(Oc2nccc(-c3c(-c4ccc(F)cc4)ncn3C3CCNCC3)n2)cc1 | 10.3% | 5.17% | 5.31% | -0.34% | 2.48% | 4.34% | 2.33% | 9.54% | 11.9% | 3.43% | 4.07% | 4.54% | 4.03% | -0.69% | 5.45% | 3.13% | 6.84% | 3.14% | 5.22% | 0.73%
Clc1ccc(CNc2nccc(-c3cnn4ncccc34)n2)cc1 | 9.79% | 2.09% | 2% | 0.83% | 0.64% | -2.69% | 2.99% | 3.33% | 1.08% | 3.91% | 1.93% | 0.01% | 1.6% | 0.58% | -1.59% | 0.2% | 1.7% | -0.71% | -0.67% | 4.74%
CCN(CC)Cc1ccc(Nc2nccc(-c3cnn4ncccc34)n2)cc1 | 27.2% | -0.97% | 0.55% | 1.62% | 8.4% | 3.58% | 3.96% | 1.52% | 5.17% | 3.88% | 15.5% | 5.99% | 28% | 1.77% | 11.6% | 4.18% | 8.8% | 2.66% | 5.35% | -1.71%
FC(F)(F)c1cccc(Nc2nccc(-c3cnn4nc(-c5ccccc5)ccc34)n2)c1 | 6.85% | 5.37% | 2.32% | -0.91% | 0.74% | 2.98% | 2.21% | 7% | 8.48% | -2.66% | 4.03% | 1.27% | 2.38% | -1.25% | -0.07% | 1.56% | 3.34% | 1.31% | 2.97% | -0.29%
COc1ccc2cc(-c3c(-c4ccncc4)nc(-c4ccc(S(C)(=O)=O)cc4C)n3C)ccc2c1 | 12.5% | 7.13% | 10.9% | 4.32% | 14.2% | 5.67% | 8.01% | 15% | 44.4% | 3.19% | 6.59% | 3.14% | 3.35% | 2.35% | 6.54% | 3.92% | 6.16% | 4.02% | 6.07% | -7.02%
Fc1ccc(-c2ncn(CCCN3CCOCC3)c2-c2ccncc2)cc1 | -5.28% | 2.51% | -2.79% | 0.93% | -0.14% | -0.2% | -6.58% | 4.44% | 4.14% | 0.26% | -1.08% | -0.1% | -0.6% | 0.01% | -2.73% | -1.34% | 2.45% | 0.86% | 2.18% | -3%
Cc1nnc(-c2ccc(C)c(-c3ccc(C(=O)NCc4ccc(Cl)cc4)cc3)c2)o1 | 2.23% | 1.15% | -1.34% | -0.5% | -2.62% | 5.39% | 4.99% | 3.42% | 7.48% | 3.34% | 3.71% | 2.32% | 1.83% | -2.72% | -1.85% | 0.07% | 11.1% | 1.78% | -1.81% | –
O=C(NCC1CC1)c1ccc(-c2cccc(C(=O)NC3CC3)c2)cc1 | 11.8% | 3.55% | 2.98% | 1.37% | 1.03% | -0.54% | 1.1% | 16.7% | 6.05% | 0.26% | -1.83% | 1.39% | 1.59% | 2.86% | 8.03% | 3.33% | 10.1% | 4.92% | 9.43% | -0.02%
